Screening results deposited in PubChem BioAssay by The Scripps Research Institute Molecular Screening Center.
The entries come from a sample that favours hits as a whole.
SF-1 inh = inhibitors of human nuclear receptor SF-1; AID 525; inhibition, % at 10 µM; Q13285; CHO-K1 Gal4-SF-1 LBD luciferase reporter; actives 0.55% (n = 65,000);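 active means inhibition above the mean inhibition of all tested compounds plus 3 SD, cut at about 48% in these data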;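 further: 0% = SF-1 transfected cells with DMSO and 100% = mock-transfected cells lacking SF-1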
Target sequence (Q13285 whole entry, looked up, the tested form may be a part): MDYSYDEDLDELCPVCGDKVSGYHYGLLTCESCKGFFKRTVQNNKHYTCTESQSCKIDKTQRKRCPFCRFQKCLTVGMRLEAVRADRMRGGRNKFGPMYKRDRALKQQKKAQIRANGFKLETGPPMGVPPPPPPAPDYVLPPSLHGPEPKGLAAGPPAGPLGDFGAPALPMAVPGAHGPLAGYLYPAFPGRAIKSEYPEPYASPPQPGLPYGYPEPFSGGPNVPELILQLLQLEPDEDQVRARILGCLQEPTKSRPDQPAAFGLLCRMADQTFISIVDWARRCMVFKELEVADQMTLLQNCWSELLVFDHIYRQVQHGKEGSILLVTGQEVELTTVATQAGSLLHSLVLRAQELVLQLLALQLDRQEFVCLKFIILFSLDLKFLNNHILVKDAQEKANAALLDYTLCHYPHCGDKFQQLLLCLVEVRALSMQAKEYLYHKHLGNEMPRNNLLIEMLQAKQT
An asterisk follows results filed as active.

SMILES	SF-1 inh
CCn1c(=NC(=O)CN2C(=O)CCC2=O)sc2c(C)cc(C)cc21	34
CCCCNC(=O)c1nnn(-c2ccccc2)c1N	-67
CCC(=O)Nc1cccc(-c2nc3ccccc3c(=O)o2)c1	22
CCCCN(CCCC)S(=O)(=O)c1ccc(C(=O)Nc2nnc(CSC)o2)cc1	55*
COc1ccc2c(c1OC)C(=O)N(c1cccc(C(F)(F)F)c1)C2	-59
c1csc(CCNc2ncnc3sc4c(c23)CCC4)c1	76*
COC(=O)c1oc2ccc(Br)cc2c1NC(=O)c1ccccc1	12
c1ccc(CCc2nc(-c3ccccn3)no2)cc1	-35
Cc1onc(-c2ccccc2)c1C(=O)Nc1cccc(C#N)c1	-2
O=S(=O)(/C=C/c1ccccc1)n1cnc2ccccc21	5
CCCCn1c2c(c(=O)n(C)c1=O)C(c1ccc(OC)cc1)N1CCCCCC1=N2 (centres undefined)	49*
COc1cc2c(cc1NC(=O)CN1C(=O)NC3(CCc4ccccc43)C1=O)oc1ccccc12 (centres undefined)	-3
Cc1noc(C)c1COC(=O)c1cccnc1SCC(=O)Nc1ccc2c(c1)OCO2	-3
Oc1ccc(N2CCN(c3ncnc4sc5c(c34)CCC5)CC2)cc1	50*
CC(C)c1ccc(NC(=O)C2CCCN(S(=O)(=O)c3cnc[nH]3)C2)cc1 (centres undefined)	-6
CCCCNC(=O)Cn1cnc2sc(C(=O)OCC)c(C)c2c1=O	5
COc1ccc(N(C)S(=O)(=O)c2c(C)[nH]c(=O)[nH]c2=O)cc1	-4
Cc1csc2nc(CNS(=O)(=O)c3ccc(-c4ccccc4)cc3)cn12	3
O=S(=O)(NC1CCCCC1)c1cccc(-c2nnc(-c3ccccc3)o2)c1	8
CCC(=O)Nc1nc(C)cc(SCC(=O)OC)n1	2
Cc1cccc(-c2nc(C#N)c(NC3CCCCC3)o2)c1	-50
Cn1cccc1CNC(=O)Nc1ccc(Cl)c(Cl)c1	-66
COc1ccc(Cl)cc1-n1c(=S)sc2c(=O)[nH]c(SCC(=O)NCC3CCCO3)nc21 (centres undefined)	5
Cc1cc2c(cc1C)NC(c1c(C)n(C)n(-c3ccccc3)c1=O)C1=C(CC(C)(C)CC1=O)N2 (centres undefined)	-62
Nc1nonc1C(=O)NCCNCc1cc(Br)ccc1OCc1ccc(F)cc1	57*
SMILES	SF-1 inh
CCC1C(=O)n2nc(-c3ccccc3)cc2N=C1C (centres undefined)	-91
O=C(c1cnsn1)N1CCN(c2ccccn2)CC1	-4
COc1cccc2cc(C(=O)C3=C(O)C(=O)N(CCN4CCOCC4)C3c3cccs3)oc12 (centres undefined)	13
Nc1c(C(=O)Nc2ccc(Cl)cc2)oc2ccccc12	-106
COc1ccc(C(=O)Nn2c(SCC(=O)NCC3CCCO3)nc3ccccc3c2=O)cc1 (centres undefined)	67*
O=C(CCSc1ccccc1)N1CCOCC1	-52
CCOC(=O)c1cnn(-c2nc(SC)nc3sc4c(c23)CCC4)c1N	-3
O=C(NCCCN1CCCCCC1)c1ccc2c(c1)NC(=O)C(N1CCOCC1)S2 (centres undefined)	8
O=C(NCc1cccs1)c1cc2c(s1)CCCC2	-25
Cc1ccc2cc(CCNC(=O)c3ccco3)c(=O)[nH]c2c1C	-63
c1csc(CNc2ncnc3sccc23)c1	51*
CCCCOC(=O)c1[nH]c2c(c1C)C(=O)CC(c1cc(OC)c(OC)c(OC)c1)C2 (centres undefined)	54*
COCCn1c(C)cc(C(=O)COC(=O)c2n[nH]c3ccccc23)c1C	67*
O=C(COc1ccc(F)cc1Br)N1CCc2ccccc21	-51
c1csc(-c2ccc3ccccc3n2)c1	-79
Cc1cccc(-n2ncc3c(N4CC(C)CC(C)C4)ncnc32)c1 (centres undefined)	-51
CC1=CC(C)=Nc2ccc(C)cc2N1	-76
O=C(NCCOc1ccccc1)c1ccc2c(c1)OCO2	59*
COc1ccc(NC(=O)c2cc3ccccc3o2)cc1	-54
FC(F)C(F)(F)C1=CC(c2cccs2)=NCCN1	10
C#CC(C)(C)NC(=O)c1ccccc1OC	-11
Cc1ccc2c(c1)nnn2C1CCN(S(=O)(=O)c2ccc(C(=O)N3CC(C)CC(C)C3)cc2)CC1 (centres undefined)	-24
CCOC(=O)CSc1nc2cc(C(=O)NCc3ccco3)ccc2c(=O)n1-c1ccc(F)cc1	51*
c1ccc(Nc2nc3ccccc3[nH]2)nc1	-55
Cc1c(S(=O)(=O)Nc2cc(Cl)ccc2Cl)c(=O)n(C)c(=O)n1C	14
SMILES	SF-1 inh
CC1CN(c2ncnc3c2cnn3-c2ccc(Cl)cc2)CC(C)O1 (centres undefined)	-75
O=c1cc(CSc2nnc(-c3ccccc3)o2)c2ccccc2[nH]1	8
O=C(O)c1ccc(COc2c(F)c(F)cc(F)c2F)cc1	-18
Cc1cccc(CN2CCC(CNC(=O)C3CCCN(S(=O)(=O)c4cnc[nH]4)C3)CC2)c1 (centres undefined)	-3
C/[N+]([O-])=C1\Cc2ccccc2C1=O	-13
CCOC(=O)Cn1c(=O)c2c(nc(Br)n2Cc2ccc(Cl)cc2)n(C)c1=O	0
Cc1nnc(SCC(=O)N2c3ccccc3CC2C)s1 (centres undefined)	6
CN1C2C=C3C(C#N)=C(N)C(C#N)(C#N)[C@@H](c4ccc(Cl)cc4)[C@@H]3C1CC2 (some centres undefined)	49*
Cc1ccc(Cn2c(CN3CC(C)OC(C)C3)nc3c2c(=O)n(C)c(=O)n3C)cc1 (centres undefined)	15
CCS(=O)(=O)N1CCCC(C(=O)NC2CCC(C)CC2)C1 (centres undefined)	-18
CCOC(=O)C1=Nc2ccccc2C1=[N+]=[N-]	84*
COc1ccc2cc(C(=O)NCc3ccco3)c(=O)oc2c1	11
COC(=O)Nc1ccc(S(=O)(=O)N2c3ccccc3CCC2C)cc1 (centres undefined)	-5
COc1ccc2c(c1)c(C(=O)CNc1nc(C)cs1)c(C)n2C	6
O=c1cc(N2CCC(Cc3ccccc3)CC2)[nH]c(=O)n1C1CCCCC1	-3
O=C(CCN1C(=O)c2ccccc2C1=O)OCn1nnc2ccccc2c1=O	4
C=CCOC(=O)CN1C(=O)c2ccccc2C1=O	2
Cc1ccccc1Cn1c2ccccc2c2cn[nH]c(=O)c21	8
COc1ccccc1-c1nnc2n1N=C(c1ccc(O)c(O)c1)CS2	67*
O=C(Nc1ccccc1)c1cccc(-c2nnc(-c3ccccc3)o2)c1	63*
O=C(COc1ccc(-c2nnco2)cc1)NC1CCCc2ccccc21 (centres undefined)	-3
O=C(c1cc(-c2cccc(O)c2)on1)N1CCN(C(c2ccccc2)c2ccccc2)CC1	5
CCOCCCN(C(=O)c1ccco1)C(C(=O)NC1CCCC1)c1cccc(OC)c1OC (centres undefined)	10
Cc1ccc(SCc2cc(=O)n3[nH]cnc3n2)cc1	3
O=S(=O)(c1cccc(C(F)(F)F)c1)N1CCC(O)(c2cccnc2)CC1	4
CN(Cc1nc(-c2ccccn2)no1)S(=O)(=O)c1ccc(Cl)cc1	-4
COc1cccc(NC(=O)CN2CCN(c3ccccc3F)CC2)c1	-14
Fc1ccc2nc3[nH]c4ccccc4c3nc2c1	-90
COc1ccc2c(c1)CCc1c(C(=O)NC3CCCCC3)noc1-2	-54
CCc1nc2oc3ccccc3c(=O)c2c(=O)n1-c1ccccc1	-71
